In the library only some 12% were active in any assay of this set; here they are far more common.
Sfp inh – Sfp phosphopantetheinyl transferase inhibition | actives 3.5% (n = 310,000) | AID 1490 | Biochemical Sfp PPTase activity, qHTS | Potency, µM, without a hit: largest response in the series, negative = inhibition, actives largely listed as inhibitors;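 note: the enzyme is Sfp with the accession as filed and its product quenches rhodamine fluorescence; 0% = enzyme reaction without inhibitor and -100% = no enzyme wells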
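Buffer: 50 mM Hepes-Na pH 7.6, 10 mM MgCl2, 0.01% Nonidet P-40, 0.01% BSA. Enzyme 15 nM, pre-exposed to compound 15 min; substrates then added and fluorescence change tracked over 30 min.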
JMJD2A Tudor – JMJD2A Tudor domain (human) inhibition. AlphaScreen JMJD2A-Tudor / H3K4me3 peptide binding. Potency, µM (doses to about 114 µM), for the others: at the highest dose activity change, negative = inhibition, actives largely listed as inhibitors. actives 4.4% (n = 390,000); note: % is set by controls: 0 for no effect and ±100 for the full control effect; nearly all actives have a fitted effect of over 50% in size
G9a block – G9a (human) methyltransferase inhibition | G9a H3K9 monomethylation, AlphaScreen, 2 h | actives 8.8% (n = 350,000) | Potency, µM (series often up to 102 µM), for the others: at the top dose activity, negative = inhibition, most hits filed as inhibitors; note: % is set by controls: 0 for no effect and ±100 for the full control effect; nearly all actives have a fitted effect of over 75% in size
Target sequence (Q96KQ7 913-1193 limits assumed): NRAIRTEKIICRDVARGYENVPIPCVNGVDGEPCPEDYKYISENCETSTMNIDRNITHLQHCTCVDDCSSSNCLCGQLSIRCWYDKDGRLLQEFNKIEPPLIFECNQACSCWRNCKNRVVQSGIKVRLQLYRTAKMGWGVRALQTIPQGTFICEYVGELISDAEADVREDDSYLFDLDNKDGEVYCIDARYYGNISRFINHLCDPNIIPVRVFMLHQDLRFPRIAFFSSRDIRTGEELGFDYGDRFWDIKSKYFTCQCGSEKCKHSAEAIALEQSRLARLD
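Chemiluminescent proximity detection of H3K9 monomethylation, read after 10 min bead incubation in the dark. Reaction: 20 nM G9a, 500 nM biotin-H3K9 peptide, 20 uM SAM cofactor, 2 h, room temperature, following 15 min enzyme-compound preincubation.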
HP1b binding inh – blocks HP1-beta chromodomain binding to methylated histone tails; AlphaScreen HP1-beta / biotin-H3K9me3 peptide binding; Potency, µM (doses to about 114 µM), inactives show at the top dose activity change, negative = inhibition, actives largely listed as inhibitors; actives 0.56% (n = 390,000); note: nearly all actives have a fitted effect of over 70% in size
Target sequence (P83916 whole entry, looked up): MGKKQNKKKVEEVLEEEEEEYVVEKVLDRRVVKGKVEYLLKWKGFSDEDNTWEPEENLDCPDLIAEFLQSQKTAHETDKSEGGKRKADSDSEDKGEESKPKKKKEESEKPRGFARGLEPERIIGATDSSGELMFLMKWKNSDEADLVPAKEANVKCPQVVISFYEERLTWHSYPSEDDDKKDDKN
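AlphaScreen: HP1-beta (50 nM) preformed 30 min with biotin-H3(1-18)K9me3 peptide (50 nM) in PBS pH 7.4, 0.01% Tween-20. Compound added for 30 min at RT, then streptavidin donor/nickel chelate acceptor beads (10 ug/mL) for 30 min.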
BAZ2B block – blocks human BAZ2B; AID 504333; Potency, µM (highest dose often 114 µM), for inactives: at the highest dose activity change, negative = inhibition, most hits filed as inhibitors; AlphaScreen BAZ2B-H3K14Ac peptide displacement; actives 4.4% (n = 360,000); note: % is set by controls: 0 for no effect and ±100 for the full control effect; nearly all actives have a fitted effect of over 60% in size
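Multi-concentration screen (max 110 uM) measuring displacement of acetylated histone H3 peptide from BAZ2B by AlphaScreen, using 50 nM protein, 50 nM peptide and 10 ug/mL streptavidin donor plus Ni-chelate acceptor beads.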
An asterisk follows results filed as active; ? = inconclusive; . = not tested or not shown; [ ] = another dose, or the depositor's remark. Calls come from the whole dose curve; as a rule, active = well fitted curve in the direction sought with a large enough effect; inconclusive = small, poorly fitted or top-dose-only effect, or another doubt; inactive = no such curve, though single readings can be large; an effect the other way counts as inactive or inconclusive. Potency is the fitted concentration of half-maximal effect.

SMILES | Sfp inh | JMJD2A Tudor | G9a block | HP1b binding inh | BAZ2B block
Cc1ccc2occ(C3N[C@H](C(=O)O)CS3)c(=O)c2c1 (stereo partly drawn) | 50µM* | 7.9µM* | 32µM* | ? | ?
Cc1[nH]c2ccc(C(=O)N3CCC(C(N)=O)CC3)cc2c1C | . | -26% | . | 7% | .
COc1ccc(-c2cnnc(N/N=C/c3ccc(O)c(O)c3)n2)cc1 | -25% | 40µM* | -8% | -33% | 45µM*
OCCNc1ncnc2c1cnn2Cc1ccccc1 | 14% | -6% | 5% | 28% | -3%
O=C(Nc1ccncc1)c1c(F)c(F)c(F)c(F)c1F | 19% | -9% | . | 8% | 55%
COc1ccc(S(=O)(=O)N2CCOCC2)cc1NC(=O)Cc1sc(C)nc1-c1ccc(F)cc1 | . | -22% | 50µM* | 7% | 4%
Nc1nnnn1/N=C/c1ccc(F)cc1 | -1% | -13% | 32% | 44% | -5%
CCOc1ccc(N2CC(C(=O)Nc3nnc(Cc4ccc(OC)cc4)s3)CC2=O)cc1 (stereo not drawn) | -8% | -13% | 10µM* | 8% | 3%
CCOc1cc(/C=N/n2cnnc2)ccc1OS(=O)(=O)c1ccc(C)cc1 | -11% | -18% | ? | -5% | -13%
CN(C)c1cc2c(c(N(C)C)c1)C(=O)c1ccccc1C2=O | ? | ? | 10µM* | ? | 8.9µM*
CCOC(=O)C1(C)/C(=N/Nc2ccccc2)C(=O)C(=O)N1c1ccccc1 (stereo not drawn) | 14% | 32µM* | 8.9µM* | 40µM* | ?
CN1CCN(/N=C/c2nc(-c3ccccc3)n3ccccc23)CC1 | -10% | ? | 14µM* | -5% | ?
Cn1c(N)c(C(=O)COC(=O)c2ccc(Cl)c(S(=O)(=O)N3CCCCC3)c2)c(=O)n(C)c1=O | -20% | -4% | -10%[59 µM] | 18% | -4%
COc1ccc(C(=O)Nc2ccc(-c3cc(C(F)(F)F)nn3-c3ccccc3)cc2)cc1OC | . | -15% | -7%[59 µM] | 0% | -18%
O=C(NCC(=O)N(Cc1cccs1)C(C(=O)NC1CCCC1)c1ccncc1)c1ccco1 (stereo not drawn) | 25µM* | 1% | ? | 27% | ?
Cc1ccc(Cl)c(OCC(=O)Nc2sc(C)c(C)c2C#N)c1 | -27% | -22% | 45µM* | 4% | -3%
O=C(Nc1ccc(Cl)c(Cl)c1)c1ccccc1 | . | 18% | -7%[2.33 µM] | 61% | 11%
CCn1c2ccccc2c2cc(NC(=O)CN(C)CC(=O)Nc3ccc(N4CCOCC4)cc3)ccc21 | 15% | ? | 40µM* | -17% | 28µM*
NC(=O)C1CCN(C2=C(NS(=O)(=O)c3ccc(Br)cc3)C(=O)c3ccccc3C2=O)CC1 | -8% | 79µM* | . | ? | 40µM*
CC(=O)NCc1ccc(S(=O)(=O)N/N=C/c2ccc(N(C)C)cc2)cc1 | -12% | -12% | -5%[59 µM] | 9% | -16%
NNC(=O)C(=O)NCCCN1CCOCC1 | 5% | ? | 56µM* | 15% | -29%
COc1cc2c(cc1OC)C1=NC(=O)CN1C(SCc1ccc(C)cc1)=N2 | -7% | -13%[57.1 µM] | ? | 14% | 79µM*
O=C(NNC(=S)Nc1ccc(F)c(Cl)c1)c1ccccc1Br | 56µM* | -35% | -39%[12.7 µM] | -1% | 0%
COc1ccc(Nc2nc(N)nc(CN3CCN(c4ccc(F)cc4)CC3)n2)cc1 | 21% | ? | ? | 20% | ?
CCOC(=O)c1c(NC(=O)c2cc(-c3ccc(OC)c(OC)c3)on2)sc(C)c1C | . | -2% | -33%[59 µM] | 22% | 4%
SMILES | Sfp inh | JMJD2A Tudor | G9a block | HP1b binding inh | BAZ2B block
CC(C)Cn1c(/C=C/c2ccco2)nc2ccccc21 | 35µM* | -16% | 7.9µM* | 8% | -35%
Fc1ccccc1NC(=S)Nn1cnnc1 | 18µM* | 50µM* | 4µM* | -21% | -24%
Cc1cccc(Cn2c(=O)n(Cc3ccc(C(=O)NC4CCN(Cc5ccccc5)CC4)cc3)c(=O)c3ccccc32)c1 | . | -4% | -2%[59 µM] | 21% | -2%
Cc1cc(C=O)c(C)n1-c1ccc(Cl)c(C(=O)O)c1 | -9% | 20µM* | 13µM* | 40µM* | 25µM*
CCN1CCN(CCCN(Cc2ccco2)C(=S)Nc2ccc(Cl)c(C)c2)CC1 | 13% | -18% | ? | 10% | -20%
Cc1ccc(/C=N/N2CCN(Cc3cccc4ccccc34)CC2)o1 | ? | 50µM* | 45µM* | ? | 50µM*
NC(=O)c1ccc([N+](=O)[O-])cc1SCc1ccccc1 | -11% | -29% | 40µM* | 17% | ?
COc1ccc(C2C=C(c3ccc(F)cc3)NC(=S)N2)cc1OC (stereo not drawn) | 21% | -30% | 45µM* | ? | ?
CCOc1ccc(NC(=S)NC(=O)c2cccnc2)c([N+](=O)[O-])c1 | -30% | -18% | ? | -9% | -26%
Cc1ccc(/C=C2\SC(=S)N(C3CCS(=O)(=O)C3)C2=O)cc1 (stereo not drawn) | 11% | -6% | -6%[59 µM] | 16% | -11%
COc1ccc(NC2CCCN(C(=O)C3(C)CCCCC3)C2)cc1 (stereo not drawn) | 10% | -35% | . | -13% | 32µM*
O=C1c2ccccc2N2C(=O)c3ccccc3C2N1Cc1ccco1 (stereo not drawn) | 50µM* | -16% | ? | 15% | ?
O=C(Nc1cccnc1N1CCOCC1)c1cc2ccccc2oc1=O | 0% | 2% | -12% | 17% | 11%
O=C(Nc1ccccc1N(C(=O)c1ccco1)S(=O)(=O)c1cccs1)c1ccco1 | 14% | -24%[11.4 µM] | -22% | 41% | -1%
O=C(NC(=S)Nc1cnc2ccccc2c1)c1ccccc1 | 56µM* | -13% | ? | 38% | -38%
O=C(NCCc1ccccc1)c1ccc2c(c1)OCCCO2 | -14% | -13% | 32µM* | 7% | -38%
O=C(Nc1ncccc1O)c1ccc2c(c1)OCCO2 | . | 25µM* | 50µM* | 5% | 79µM*
CCOC(=O)C1CCN(C(=O)c2ccccc2N(C)S(C)(=O)=O)CC1 | 12% | -13% | 4%[12.7 µM] | 10% | 3%
COc1cccc(C(=O)NNC2=C(C(=O)C(F)(F)F)CCC2)c1 | 28% | -23% | -5% | 25% | -25%
COC(=O)[C@H](Cc1ccccc1)NC(=O)O[C@H]1C(=O)c2cc(OC)ccc2O[C@@H]1c1ccc(OC)c(Br)c1 | -5% | . | . | . | .
CCc1nnc(NC(=O)CSc2nnc(CNc3ccc(OC)cc3)n2C)s1 | 9% | 1% | -7%[59 µM] | 24% | -10%
O=C1/C(=C/c2ccco2)SC(=S)N1C1CCS(=O)(=O)C1 (stereo not drawn) | 17% | ? | 45µM* | -15% | 50µM*

Compound activity (PubChem)
